biological target: Tll (Drosophila melanogaster, UniProt P18102 21-118); experiment: FP; 33 mM phosphate pH 7.0, 90 mM NaCl, 0.01% Tween 20, 0.1 mM DTT, 0.5% agarose; room temperature; details: tags: N-GST (pGEX-6P-1, kept); dsDNA, one strand shown
Sequence (P18102 21-118): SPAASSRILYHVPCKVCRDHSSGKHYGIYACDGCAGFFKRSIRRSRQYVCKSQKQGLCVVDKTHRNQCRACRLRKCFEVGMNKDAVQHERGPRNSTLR

Question: Which binding signal does the source give for AATAAGTCAAAT here?
Answer: The binding signal was 2.37 Kd / Kd of best base at the position.

Question: For AAAAAGTCCAAT, which binding signal is on record?
Answer: The binding signal was 14.4 Kd / Kd of best base at the position.

Question: How did the binding signal turn out when AAAGAGTCAAAT was run?
Answer: The binding signal was 3.96 Kd / Kd of best base at the position.

Question: How did the binding signal turn out when AAAAAGTGAAAT was run?
Answer: Its binding signal is 71.7 Kd / Kd of best base at the position.

Question: AAAAAGTCAATT was tested. Which binding signal did it give?
Answer: The binding signal was 1.96 Kd / Kd of best base at the position.

Question: With AGAAAGTCAAAT as the sequence, how does the binding signal read?
Answer: Its binding signal is 2.99 Kd / Kd of best base at the position.

Question: AAAAAGTCTAAT was tested. Which binding signal did it give?
Answer: The binding signal was 13.1 Kd / Kd of best base at the position.

Question: For AAAAAGACAAAT, which binding signal is on record?
Answer: The binding signal was 36.4 Kd / Kd of best base at the position.

Question: Which binding signal does the source give for CAAAAGTCAAAT here?
Answer: The binding signal was 2.71 Kd / Kd of best base at the position.

Question: How did the binding signal turn out when AAAAAATCAAAT was run?
Answer: The binding signal was 10.1 Kd / Kd of best base at the position.

Question: How did the binding signal turn out when AAAAAGTCAAGT was run?
Answer: Its binding signal is 3.05 Kd / Kd of best base at the position.

Question: For AAAAAGTCACAT, which binding signal is on record?
Answer: The binding signal was 1.72 Kd / Kd of best base at the position.

Question: Which Kd does the source give for AAAAAGTCAAAT here?
Answer: The Kd was ~4.1 nM.

Question: For AAACAGTCAAAT, which binding signal is on record?
Answer: The binding signal was 11.1 Kd / Kd of best base at the position.

Question: AAAAACTCAAAT was tested. Which binding signal did it give?
Answer: Its binding signal is 57.7 Kd / Kd of best base at the position.

Question: AAAATGTCAAAT was tested. Which binding signal did it give?
Answer: Its binding signal is 15 Kd / Kd of best base at the position.

Question: How did the binding signal turn out when AAAACGTCAAAT was run?
Answer: The binding signal was 8.65 Kd / Kd of best base at the position.

Question: Which binding signal does the source give for AAATAGTCAAAT here?
Answer: Its binding signal is 12.4 Kd / Kd of best base at the position.

Question: Which binding signal does the source give for TAAAAGTCAAAT here?
Answer: The binding signal was 2.03 Kd / Kd of best base at the position.

Question: With ATAAAGTCAAAT as the sequence, how does the binding signal read?
Answer: The binding signal was 2.33 Kd / Kd of best base at the position.

Question: AAAAAGTTAAAT was tested. Which binding signal did it give?
Answer: The binding signal was 2.32 Kd / Kd of best base at the position.

Question: ACAAAGTCAAAT was tested. Which binding signal did it give?
Answer: Its binding signal is 3.41 Kd / Kd of best base at the position.

Question: With AAAAATTCAAAT as the sequence, how does the binding signal read?
Answer: The binding signal was 71.4 Kd / Kd of best base at the position.

Question: How did the binding signal turn out when AAAAAGTCAAAA was run?
Answer: The binding signal was 1.57 Kd / Kd of best base at the position.

Question: AAAAAGTCAACT was tested. Which binding signal did it give?
Answer: Its binding signal is 2.61 Kd / Kd of best base at the position.

Question: Which binding signal does the source give for AAAAGGTCAAAT here?
Answer: Its binding signal is 6.02 Kd / Kd of best base at the position.

Question: AACAAGTCAAAT was tested. Which binding signal did it give?
Answer: Its binding signal is 3.38 Kd / Kd of best base at the position.

Question: GAAAAGTCAAAT was tested. Which binding signal did it give?
Answer: The binding signal was 1.71 Kd / Kd of best base at the position.

Question: AAAAAGTCAAAC was tested. Which binding signal did it give?
Answer: The binding signal was 1.05 Kd / Kd of best base at the position.

Question: AAAAAGTCGAAT was tested. Which binding signal did it give?
Answer: The binding signal was 5.21 Kd / Kd of best base at the position.

Question: How did the binding signal turn out when AAAAAGTAAAAT was run?
Answer: Its binding signal is 18.6 Kd / Kd of best base at the position.

Question: How did the binding signal turn out when AAGAAGTCAAAT was run?
Answer: The binding signal was 1.73 Kd / Kd of best base at the position.

Question: Which binding signal does the source give for AAAAAGTCATAT here?
Answer: Its binding signal is 3.23 Kd / Kd of best base at the position.

Question: Which binding signal does the source give for AAAAAGGCAAAT here?
Answer: The binding signal was 7.78 Kd / Kd of best base at the position.

Question: AAAAAGCCAAAT was tested. Which binding signal did it give?
Answer: Its binding signal is 7.08 Kd / Kd of best base at the position.

Question: For AAAAAGTCAAAG, which binding signal is on record?
Answer: The binding signal was 2.05 Kd / Kd of best base at the position.

Question: AAAAAGTCAGAT was tested. Which binding signal did it give?
Answer: Its binding signal is 4.13 Kd / Kd of best base at the position.

Reference: paper PMC5913336, “True equilibrium measurement of transcription factor-DNA binding affinities using automated polarization microscopy”
